As a reminder, the inhibition is the drop in the measured response relative to a control, in per cent.

Results on one molecule are retold here after ChEMBL document CHEMBL1961873, “Compounds: GSK PKIS; Assays: Nanosyn kinase panel” (2012).

Assay [1] concerns the target Sphingosine kinase 1 (Homo sapiens) (UniProt Q9NYA1). To be noted: at 1 µM.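 Also: mean SPHK1 inhibition value reported from the GSK PKIS kinase panel screen.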
The target in assay [2] is T1, Sphingosine kinase 2 (Homo sapiens) (UniProt Q9NRA0).
T1 sequence (whole entry): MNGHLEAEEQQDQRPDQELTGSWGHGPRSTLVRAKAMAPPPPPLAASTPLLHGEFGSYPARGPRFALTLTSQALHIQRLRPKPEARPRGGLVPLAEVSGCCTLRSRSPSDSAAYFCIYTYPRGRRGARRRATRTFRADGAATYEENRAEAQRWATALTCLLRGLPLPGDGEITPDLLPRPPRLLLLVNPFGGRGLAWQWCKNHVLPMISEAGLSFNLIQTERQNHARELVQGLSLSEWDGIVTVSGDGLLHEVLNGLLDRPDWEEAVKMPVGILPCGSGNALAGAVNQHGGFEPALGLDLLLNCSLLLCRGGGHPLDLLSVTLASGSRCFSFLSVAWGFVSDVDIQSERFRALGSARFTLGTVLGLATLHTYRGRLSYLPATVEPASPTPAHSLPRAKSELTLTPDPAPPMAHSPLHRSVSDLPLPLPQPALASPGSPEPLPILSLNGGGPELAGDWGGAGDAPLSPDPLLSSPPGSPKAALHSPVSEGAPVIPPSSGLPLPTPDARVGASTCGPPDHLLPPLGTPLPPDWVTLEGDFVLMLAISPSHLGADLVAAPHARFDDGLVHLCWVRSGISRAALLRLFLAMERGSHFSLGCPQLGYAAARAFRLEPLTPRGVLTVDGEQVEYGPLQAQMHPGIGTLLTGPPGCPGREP
To be noted: at 0.1 µM.

In assay [3] the target is T1, Sphingosine kinase 2 (Homo sapiens). Conditions: at 1 µM.
Assay [4] deals with Casein kinase II subunit alpha (Homo sapiens) (UniProt P68400). Conditions: at 0.1 µM.
Casein kinase II subunit alpha (Homo sapiens), sequence (P68400 whole entry, looked up): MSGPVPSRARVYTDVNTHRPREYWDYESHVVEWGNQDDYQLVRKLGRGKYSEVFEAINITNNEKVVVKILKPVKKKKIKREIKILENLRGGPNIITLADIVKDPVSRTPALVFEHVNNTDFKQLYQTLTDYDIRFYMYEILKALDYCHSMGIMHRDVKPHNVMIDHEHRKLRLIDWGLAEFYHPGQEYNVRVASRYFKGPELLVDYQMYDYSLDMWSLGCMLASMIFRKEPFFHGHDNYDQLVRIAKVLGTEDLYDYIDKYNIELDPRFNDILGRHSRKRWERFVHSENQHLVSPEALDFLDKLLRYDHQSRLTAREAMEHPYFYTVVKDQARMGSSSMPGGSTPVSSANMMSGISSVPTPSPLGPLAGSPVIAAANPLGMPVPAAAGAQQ
Assay [5] has the same target. To be noted: at 1 µM.
Assay [6] has as its target T2, Inhibitor of nuclear factor kappa-B kinase subunit alpha (Homo sapiens) (UniProt O15111).
T2 sequence (whole entry): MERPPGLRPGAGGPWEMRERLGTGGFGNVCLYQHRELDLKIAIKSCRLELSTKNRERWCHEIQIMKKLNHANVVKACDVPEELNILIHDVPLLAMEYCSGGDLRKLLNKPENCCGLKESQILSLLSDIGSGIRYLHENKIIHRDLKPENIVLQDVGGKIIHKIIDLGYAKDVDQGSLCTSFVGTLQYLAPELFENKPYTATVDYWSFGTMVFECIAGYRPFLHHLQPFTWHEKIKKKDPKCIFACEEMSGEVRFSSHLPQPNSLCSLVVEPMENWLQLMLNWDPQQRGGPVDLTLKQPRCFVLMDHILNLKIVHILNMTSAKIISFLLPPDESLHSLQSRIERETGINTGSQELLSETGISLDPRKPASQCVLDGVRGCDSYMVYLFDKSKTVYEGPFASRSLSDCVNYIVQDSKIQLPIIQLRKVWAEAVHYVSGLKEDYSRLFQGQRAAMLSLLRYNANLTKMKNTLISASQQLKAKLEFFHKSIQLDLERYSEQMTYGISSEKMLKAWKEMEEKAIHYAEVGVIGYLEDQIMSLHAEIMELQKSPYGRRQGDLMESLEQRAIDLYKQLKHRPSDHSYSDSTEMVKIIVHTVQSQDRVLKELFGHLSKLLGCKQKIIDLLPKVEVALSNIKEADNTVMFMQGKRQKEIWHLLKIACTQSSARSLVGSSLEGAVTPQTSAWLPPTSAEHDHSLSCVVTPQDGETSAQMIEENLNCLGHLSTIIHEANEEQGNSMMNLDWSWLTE
To be noted: at 0.1 µM.

In assay [7] the target is T2, Inhibitor of nuclear factor kappa-B kinase subunit alpha (Homo sapiens). Conditions: at 1 µM.
The target in assay [8] is T3, Inhibitor of nuclear factor kappa-B kinase subunit beta (Homo sapiens) (UniProt O14920).
T3 sequence (whole entry): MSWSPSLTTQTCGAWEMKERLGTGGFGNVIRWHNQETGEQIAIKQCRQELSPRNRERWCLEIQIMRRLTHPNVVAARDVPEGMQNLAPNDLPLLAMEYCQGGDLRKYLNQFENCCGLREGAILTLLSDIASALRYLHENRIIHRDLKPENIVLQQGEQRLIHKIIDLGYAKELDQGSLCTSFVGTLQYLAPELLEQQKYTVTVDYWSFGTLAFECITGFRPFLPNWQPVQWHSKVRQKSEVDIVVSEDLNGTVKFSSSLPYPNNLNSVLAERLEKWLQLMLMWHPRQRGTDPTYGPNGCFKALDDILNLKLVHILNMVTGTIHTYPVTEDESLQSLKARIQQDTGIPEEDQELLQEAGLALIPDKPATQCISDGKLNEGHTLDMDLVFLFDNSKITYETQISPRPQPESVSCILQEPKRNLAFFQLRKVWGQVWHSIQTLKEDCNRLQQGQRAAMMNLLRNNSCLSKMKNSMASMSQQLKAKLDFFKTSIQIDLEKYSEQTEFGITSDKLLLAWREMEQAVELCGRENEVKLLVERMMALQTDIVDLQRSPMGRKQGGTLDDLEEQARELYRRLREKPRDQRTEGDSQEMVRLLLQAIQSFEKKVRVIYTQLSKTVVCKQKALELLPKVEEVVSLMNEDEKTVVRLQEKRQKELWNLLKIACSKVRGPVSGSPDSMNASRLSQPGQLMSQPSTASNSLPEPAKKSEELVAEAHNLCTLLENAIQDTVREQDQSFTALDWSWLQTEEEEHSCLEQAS
To be noted: at 0.1 µM.

In assay [9] the target is T3, Inhibitor of nuclear factor kappa-B kinase subunit beta (Homo sapiens). Conditions: at 1 µM.
The target of assay [10] is T4, Inhibitor of nuclear factor kappa-B kinase subunit epsilon (Homo sapiens) (UniProt Q14164).
T4 sequence (whole entry): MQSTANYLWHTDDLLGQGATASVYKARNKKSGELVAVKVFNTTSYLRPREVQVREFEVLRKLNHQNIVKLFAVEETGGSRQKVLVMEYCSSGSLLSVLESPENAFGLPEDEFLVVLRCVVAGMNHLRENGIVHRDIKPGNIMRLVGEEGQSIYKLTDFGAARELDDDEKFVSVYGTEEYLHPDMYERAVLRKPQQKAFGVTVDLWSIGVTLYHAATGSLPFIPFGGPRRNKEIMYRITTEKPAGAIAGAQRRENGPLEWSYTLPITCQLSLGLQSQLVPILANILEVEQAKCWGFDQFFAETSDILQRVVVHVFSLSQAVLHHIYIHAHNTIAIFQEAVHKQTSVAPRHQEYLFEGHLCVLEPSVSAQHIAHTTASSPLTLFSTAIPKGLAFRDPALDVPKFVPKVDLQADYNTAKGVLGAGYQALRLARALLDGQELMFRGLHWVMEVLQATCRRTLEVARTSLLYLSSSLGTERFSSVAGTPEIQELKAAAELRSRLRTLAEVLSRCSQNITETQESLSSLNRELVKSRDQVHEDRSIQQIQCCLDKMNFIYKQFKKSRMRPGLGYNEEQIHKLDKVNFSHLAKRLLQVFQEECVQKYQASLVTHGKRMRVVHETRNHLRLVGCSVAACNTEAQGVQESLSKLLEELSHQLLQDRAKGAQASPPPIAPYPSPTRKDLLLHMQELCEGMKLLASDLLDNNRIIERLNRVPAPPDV
Conditions: at 0.1 µM.

In assay [11] the target is T4, Inhibitor of nuclear factor kappa-B kinase subunit epsilon (Homo sapiens). Conditions: at 1 µM.
For assay [12], the target named is T5, Serine/threonine-protein kinase Nek1 (Homo sapiens) (UniProt Q96PY6).
T5 sequence (whole entry): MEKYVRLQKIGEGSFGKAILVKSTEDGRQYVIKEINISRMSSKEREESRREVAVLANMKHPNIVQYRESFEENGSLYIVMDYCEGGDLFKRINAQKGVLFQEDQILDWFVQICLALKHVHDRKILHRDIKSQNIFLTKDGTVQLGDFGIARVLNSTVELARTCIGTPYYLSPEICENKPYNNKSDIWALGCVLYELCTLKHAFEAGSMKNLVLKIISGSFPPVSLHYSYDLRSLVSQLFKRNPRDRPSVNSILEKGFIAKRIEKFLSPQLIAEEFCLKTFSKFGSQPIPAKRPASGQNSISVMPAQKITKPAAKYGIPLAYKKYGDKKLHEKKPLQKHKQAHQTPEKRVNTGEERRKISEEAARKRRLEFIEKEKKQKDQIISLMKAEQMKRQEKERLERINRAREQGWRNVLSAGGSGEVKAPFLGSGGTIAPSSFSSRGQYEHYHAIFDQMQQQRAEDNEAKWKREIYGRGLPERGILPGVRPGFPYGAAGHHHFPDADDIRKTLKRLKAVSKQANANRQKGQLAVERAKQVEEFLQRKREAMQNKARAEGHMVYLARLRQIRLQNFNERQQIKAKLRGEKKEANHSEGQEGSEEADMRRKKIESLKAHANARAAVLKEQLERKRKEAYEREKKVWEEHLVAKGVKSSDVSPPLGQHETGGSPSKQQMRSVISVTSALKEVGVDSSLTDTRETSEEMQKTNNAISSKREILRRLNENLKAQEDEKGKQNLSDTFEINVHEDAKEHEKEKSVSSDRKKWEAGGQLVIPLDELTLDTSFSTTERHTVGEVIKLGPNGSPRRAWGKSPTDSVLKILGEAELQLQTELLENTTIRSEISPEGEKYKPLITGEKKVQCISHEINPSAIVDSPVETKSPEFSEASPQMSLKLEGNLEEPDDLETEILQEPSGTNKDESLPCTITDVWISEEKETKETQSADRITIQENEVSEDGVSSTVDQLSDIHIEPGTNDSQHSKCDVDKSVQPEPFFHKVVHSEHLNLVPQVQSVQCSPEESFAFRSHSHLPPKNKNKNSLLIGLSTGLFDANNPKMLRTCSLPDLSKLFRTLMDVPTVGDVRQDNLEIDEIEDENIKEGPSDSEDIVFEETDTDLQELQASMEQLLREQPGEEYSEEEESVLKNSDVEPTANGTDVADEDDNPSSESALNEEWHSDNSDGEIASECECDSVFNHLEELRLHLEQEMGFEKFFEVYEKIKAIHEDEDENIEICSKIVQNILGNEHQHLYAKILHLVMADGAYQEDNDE
Conditions: at 0.1 µM.

Assay [13] addresses T5, Serine/threonine-protein kinase Nek1 (Homo sapiens). To be noted: at 1 µM.
In assay [14] the target is T6, Serine/threonine-protein kinase Nek2 (Homo sapiens) (UniProt P51955).
T6 sequence (whole entry): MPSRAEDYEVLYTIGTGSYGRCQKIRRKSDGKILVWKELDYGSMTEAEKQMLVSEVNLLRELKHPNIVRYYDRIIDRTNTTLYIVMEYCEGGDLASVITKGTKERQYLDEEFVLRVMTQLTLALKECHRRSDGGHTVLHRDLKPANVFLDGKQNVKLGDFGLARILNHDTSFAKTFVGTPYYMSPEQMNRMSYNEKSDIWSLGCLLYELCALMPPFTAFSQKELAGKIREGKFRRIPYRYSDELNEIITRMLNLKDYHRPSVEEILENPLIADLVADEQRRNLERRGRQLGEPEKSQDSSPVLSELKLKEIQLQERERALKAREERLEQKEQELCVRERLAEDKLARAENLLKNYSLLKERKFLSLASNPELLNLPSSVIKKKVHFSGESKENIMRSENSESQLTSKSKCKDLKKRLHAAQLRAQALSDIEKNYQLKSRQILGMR
Conditions: at 0.1 µM.

Assay [15] addresses T6, Serine/threonine-protein kinase Nek2 (Homo sapiens). To be noted: at 1 µM.
The target in assay [16] is Serine/threonine-protein kinase Nek6 (Homo sapiens) (UniProt Q9HC98). To be noted: at 0.1 µM.
Serine/threonine-protein kinase Nek6 (Homo sapiens), sequence (Q9HC98 whole entry): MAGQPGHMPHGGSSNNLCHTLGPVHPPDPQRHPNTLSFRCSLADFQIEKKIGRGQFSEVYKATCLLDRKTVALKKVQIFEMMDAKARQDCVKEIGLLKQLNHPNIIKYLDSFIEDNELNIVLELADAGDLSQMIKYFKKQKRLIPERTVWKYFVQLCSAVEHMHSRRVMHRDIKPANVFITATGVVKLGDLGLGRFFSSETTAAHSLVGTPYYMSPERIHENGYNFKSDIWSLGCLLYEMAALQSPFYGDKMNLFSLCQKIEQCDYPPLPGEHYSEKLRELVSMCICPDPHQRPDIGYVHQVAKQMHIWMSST
Assay [17] has the same target. Conditions: at 1 µM.
Assay [18] addresses Serine/threonine-protein kinase Nek7 (Homo sapiens) (UniProt Q8TDX7). Conditions: at 1 µM.
Assay [19] deals with T7, Serine/threonine-protein kinase Nek9 (Homo sapiens) (UniProt Q8TD19).
T7 sequence (whole entry): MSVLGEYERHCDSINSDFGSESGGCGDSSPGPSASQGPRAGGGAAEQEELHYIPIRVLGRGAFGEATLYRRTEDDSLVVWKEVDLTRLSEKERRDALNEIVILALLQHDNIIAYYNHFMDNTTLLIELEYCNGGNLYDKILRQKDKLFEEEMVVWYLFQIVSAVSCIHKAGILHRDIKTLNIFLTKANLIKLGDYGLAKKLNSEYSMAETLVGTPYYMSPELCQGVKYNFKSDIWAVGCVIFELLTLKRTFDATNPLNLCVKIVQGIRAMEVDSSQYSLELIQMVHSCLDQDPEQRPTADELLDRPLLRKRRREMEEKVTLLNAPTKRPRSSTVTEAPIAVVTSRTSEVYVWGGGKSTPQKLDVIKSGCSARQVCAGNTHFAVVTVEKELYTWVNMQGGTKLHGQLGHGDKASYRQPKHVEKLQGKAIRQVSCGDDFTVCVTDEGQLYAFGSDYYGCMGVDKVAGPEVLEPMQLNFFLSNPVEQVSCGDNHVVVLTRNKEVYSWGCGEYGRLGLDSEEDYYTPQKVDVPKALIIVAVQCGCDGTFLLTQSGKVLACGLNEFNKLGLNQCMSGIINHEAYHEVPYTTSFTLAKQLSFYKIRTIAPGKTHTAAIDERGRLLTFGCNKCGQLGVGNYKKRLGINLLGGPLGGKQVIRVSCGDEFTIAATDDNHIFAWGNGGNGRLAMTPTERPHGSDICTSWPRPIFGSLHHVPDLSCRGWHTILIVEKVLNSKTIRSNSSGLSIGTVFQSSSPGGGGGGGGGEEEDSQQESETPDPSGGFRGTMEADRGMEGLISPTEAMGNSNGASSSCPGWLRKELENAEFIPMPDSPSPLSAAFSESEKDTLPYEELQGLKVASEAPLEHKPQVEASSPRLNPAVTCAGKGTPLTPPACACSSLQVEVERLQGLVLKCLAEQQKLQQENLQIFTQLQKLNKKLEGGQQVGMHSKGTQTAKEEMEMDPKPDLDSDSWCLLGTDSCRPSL
Conditions: at 0.1 µM.

Sphingosine kinase 1 (Homo sapiens), sequence (Q9NYA1 whole entry): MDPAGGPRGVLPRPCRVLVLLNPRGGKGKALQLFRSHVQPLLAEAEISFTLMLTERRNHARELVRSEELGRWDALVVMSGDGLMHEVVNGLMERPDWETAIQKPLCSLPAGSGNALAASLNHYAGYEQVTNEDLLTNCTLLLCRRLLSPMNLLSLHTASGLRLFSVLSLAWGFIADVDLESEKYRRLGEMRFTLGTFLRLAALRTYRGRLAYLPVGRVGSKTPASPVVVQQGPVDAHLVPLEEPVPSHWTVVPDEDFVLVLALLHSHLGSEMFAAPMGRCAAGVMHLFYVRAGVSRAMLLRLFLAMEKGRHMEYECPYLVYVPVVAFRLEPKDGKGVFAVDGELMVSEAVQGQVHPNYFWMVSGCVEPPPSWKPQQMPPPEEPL
Serine/threonine-protein kinase Nek7 (Homo sapiens), sequence (Q8TDX7 whole entry, looked up): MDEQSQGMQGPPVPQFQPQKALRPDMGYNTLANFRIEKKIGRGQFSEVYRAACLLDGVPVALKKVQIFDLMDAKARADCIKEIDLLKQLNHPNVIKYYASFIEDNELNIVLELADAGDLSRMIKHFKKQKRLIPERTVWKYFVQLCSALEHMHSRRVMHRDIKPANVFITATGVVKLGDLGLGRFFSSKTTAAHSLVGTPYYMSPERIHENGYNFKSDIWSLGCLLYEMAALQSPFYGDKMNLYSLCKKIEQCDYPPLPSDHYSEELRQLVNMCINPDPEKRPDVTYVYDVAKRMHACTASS

Take `C/C(Nc1ccc(S(N)(=O)=O)cc1)=C1/C(=O)Nc2ccccc21`: the inhibition in [1] is 2.7%; in assay [2] it was 0.02%; in [3], 0.53%; in assay [4], -0.1%; in assay [5], 7.42%; in [6], 4.91%. Also, the inhibition in assay [7] was 2.59%; in assay [8], -0.76%; in assay [9] it was 1.17%; in assay [10] it was -2.73%; in assay [11] it was 2.23%; in [12], -0.12%. In addition, the inhibition was 0.52% in assay [13]; -0.14% in [14]; 0.19% in assay [15]; -4.26% in assay [16]; -0.83% in [17]; -0.23% in [18]. In assay [19], the inhibition was determined as 2.83%.
